Laboratory results reported in PubChem BioAssay AID588413 (Sanford-Burnham Center for Chemical Genomics, 2011).
About 2,500 (0.74%) of roughly 340,000 compounds were called active.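 How the source made its calls: active means inhibition above about 55% (limit read from the data); inactive means the rest.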 The entries come from a sample that favours actives as a whole.

Assay: Gli-Sufu pathway antagonists, primary screen, luciferase luminescence, Sufu-KO-LIGHT cells, uHTS (AID 588413);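 further: 0% = DMSO-treated cells and 100% = wells with medium but no cells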
Conditions: Sufu-KO-LIGHT fibroblasts, Gli luciferase reporter luminescence; at 5 µM; stronger effect = higher value

Compound | inhibition
COc1cc(C(=O)OC(C)C(=O)NCC2CCCCC2)cc(NC(=O)c2ccco2)c1OC (configuration not stated) | 61.1% (active)
Cc1ccc(CN2CCN(c3ncccn3)CC2)c(C)c1 | 1.86% (inactive)
C/C(=N\Nc1cccc(C(=O)O)c1)c1ccc2c(c1)Nc1ccccc1S2 | -35.5% (inactive)
COc1ccc(CNC(=O)CN(c2ccc(OC)c(Cl)c2)S(=O)(=O)c2ccc(C)cc2)cc1 | -11.6% (inactive)
CCCN(CCC)C(=O)C1c2ccccc2Oc2ccccc21 | -1.09% (inactive)
COC(=O)Cc1nc2c(N)nc(N)nc2[nH]c1=O | 5.09% (inactive)
COc1ccc(/C=N/N=C2/C(=O)Nc3ccccc32)cc1O | 58.7% (active)
COc1ccc(Cn2c(-c3ccc(Cl)cc3)c[n+]3ccccc23)cc1 | 66.8% (active)
O=C(O)C(c1cccs1)C1(O)CCCCC1 (configuration not stated) | 6.95% (inactive)
COc1ccc(CCNC(=O)C(=O)NCC2OCCN2S(=O)(=O)c2cccs2)cc1OC (configuration not stated) | 1.51% (inactive)
O=C(Cn1cnc2c(nnn2-c2ccccc2)c1=O)N1CCC(Cc2ccccc2)CC1 | -4.74% (inactive)
Cc1cc(NC(=O)CN2CCCC(C)C2)n(-c2nc3ccccc3s2)n1 (configuration not stated) | 20% (inactive)
O=C1/C(=C\c2cccnc2)CN(Cc2ccccc2)C/C1=C\c1cccnc1 | 99.3% (active)
O=C1/C(=C/c2ccc(F)cc2)SC(=S)N1CCCC(=O)N1CCCCC1CCO (configuration not stated) | -14.7% (inactive)
O=C(CN1CCN(S(=O)(=O)c2cc(Cl)ccc2Cl)CC1)c1ccc(O)c(O)c1 | 58.2% (active)
CCC(=C/c1sc2ccc3ccccc3c2[n+]1C)/C=C1\Sc2ccc3ccccc3c2N1C | 64.2% (active)
CCOP1(=O)C=C(C(C)(C)C)OC1c1ccc(F)cc1 (configuration not stated) | 8.49% (inactive)
CC(=O)OCC(COC(C)=O)OC(C)=O | -14.9% (inactive)
N#Cc1cccc(NC(=O)C2CCCN(C(=O)c3ccc(Cl)cc3)C2)c1 (configuration not stated) | 0.96% (inactive)
O=C(O)c1ccc(/C=C2\SC(=S)N(NC(=O)c3ccc(Br)cc3)C2=O)cc1 | 10% (inactive)
CC(=O)c1cc(-c2ccccc2)n(CCC(=O)NC2CCCCCC2)c1C | 1.89% (inactive)
COc1ccc(Br)cc1/C=N/Nc1ccc(Cl)c(C(=O)O)c1 | 8.66% (inactive)
O=C(NN=Cc1ccc([N+](=O)[O-])cc1)C1CC1 | -2.46% (inactive)

Compound | inhibition
CCCCn1nc(C(=O)OCC(=O)Nc2sccc2C(N)=O)c2ccccc2c1=O | -33% (inactive)
Cn1c(=O)c2c(nc(OCc3cccnc3)n2Cc2ccccc2)n(C)c1=O | 8.04% (inactive)
O=C(C(c1ccccc1)c1ccccc1)N1CCN(CC(O)COc2ccccc2)CC1 (configuration not stated) | 3.62% (inactive)
CC1(C)CC(=O)c2sc(N)nc2C1 | 4.1% (inactive)
COc1ccc(OC)c(NC(=O)c2sc3nc(C)cc(C)c3c2N)c1 | -3.47% (inactive)
OCC1(Cc2ccccc2)CCN(Cc2cc3ccccc3o2)CC1 | 22.4% (inactive)
Cc1nnc(N/N=C/c2ccccn2)[nH]c1=O | 62.7% (active)
O=C(Nc1ccccc1C(=O)NCCCn1ccnc1)c1ccc(Cl)cc1Cl | 19.3% (inactive)
CCOc1ccc(NC(=O)c2ccc(NC(=O)CN3C(=O)C(=O)N(CC(C)C)C3=O)cc2)cc1 | -34.9% (inactive)
CC(C)c1ccc(S(=O)(=O)N2CCN(C(=O)c3ccc(N4CCCC4)c([N+](=O)[O-])c3)CC2)cc1 | -1.24% (inactive)
CC1CCc2sc(C(=O)NCC(c3ccco3)N3CCCCC3)cc2C1 (configuration not stated) | 16.2% (inactive)
Cc1ccc(-c2cc(C(=O)NC3CCN(Cc4ccccc4)CC3)c3ccccc3n2)cc1 | 10.8% (inactive)
COc1ccc(-c2c(C#Cc3ccsc3)c3cc(-c4ccc(CN5CCOCC5)cc4)ccc3n2C)cc1 | 9.39% (inactive)
CCOC(=O)c1ccc(S(=O)(=O)N(CCO)Cc2cc3cc(OC)c(OC)cc3[nH]c2=O)cc1 | 1.66% (inactive)
CC1CCCN(C(=O)Cn2c(=O)oc3ccccc32)C1 (configuration not stated) | 1.13% (inactive)
Cc1cc(=O)oc2cc(OCC(=O)N3CCN(c4ccc(F)cc4)CC3)c(Cl)cc12 | 6.77% (inactive)
CCCCN(C(=O)c1ccc(S(=O)(=O)N2CCOCC2)cc1)C1CCS(=O)(=O)C1 (configuration not stated) | 0.87% (inactive)
O=C(Nc1ccc(S(=O)(=O)Nc2nccs2)cc1)c1cc(-c2ccncc2)nc2ccccc12 | 0.2% (inactive)
COc1cc(C)cc(CN2CCC(Cc3ccccc3)CC2)c1O | 15.5% (inactive)
Cc1nc2nc[nH]n2c(=O)c1C/C=C/c1ccccc1 | 26.2% (inactive)
O=C(NNS(=O)(=O)Cc1ccccc1)c1ccc([N+](=O)[O-])cc1 | -11.2% (inactive)
Cc1onc(C(=O)NCc2ccc(F)cc2)c1[N+](=O)[O-] | 3.05% (inactive)
Cc1cc([N+](=O)[O-])c(-c2ccc(/C=N/n3cnnc3)o2)cc1Cl | 95.2% (active)

Compound | inhibition
CCN(CC(=O)Nc1cc(Cl)ccc1C)C(=O)CSCc1ccccc1 | -4.34% (inactive)
O=C(O)C1CC(=O)N(Cc2cccnc2)C1 (configuration not stated) | -11.1% (inactive)
CCOC(=O)c1ccccc1NC(=O)c1c(N)n(C)c(=O)[nH]c1=O | 5.02% (inactive)
COc1ccc(OC)c(Cc2cnc3nc(N)nc(N)c3c2C)c1 | 63.1% (active)
O=C1/C(=C/c2ccc(F)cc2)SC(=S)N1NS(=O)(=O)c1ccccc1 | 59.1% (active)
CSc1nsc(SC)c1NC(=O)OC1CCCCC1 | 3.57% (inactive)
CCOC(=O)CNC(=O)N1c2ccccc2Sc2ccccc21 | 2.43% (inactive)
CCOC(=O)c1[nH]c2ccccc2c1N=C(C)N(CC)CC | 4.83% (inactive)
CC(C)=NN1C(=O)c2ccccc2NC1(C)C | 0.06% (inactive)
CC(C)OC(=O)c1ccc(NCc2cc(O)ccc2O)cc1Cl | -6.82% (inactive)
CCCN(C(=O)CSc1nnnn1C)c1c(N)n(Cc2ccccc2)c(=O)[nH]c1=O | -4.32% (inactive)
Cc1cnc(NC(=O)c2ccccn2)s1 | -50.9% (inactive)
COC[C@@H]1NS(=O)(=O)c2ccc(Br)cc2O[C@H]1c1ccccc1 | 15.6% (inactive)
COc1ccc(N2CCN(C(=O)C3CCN(S(=O)(=O)c4ccc(C)cc4)CC3)CC2)cc1 | 18.7% (inactive)
Cc1cc(C)c(NC(=O)CSc2nc3ccncc3[nH]2)c(C)c1 | -7.29% (inactive)
C/C(N)=C(\C#N)C(=O)NCCc1ccccn1 | -1.25% (inactive)
CCCc1c(C(=O)Nc2ccc(F)cc2)cnn1-c1ccccc1 | -12.3% (inactive)
O=C(c1cccs1)N(Cc1cc2ccccc2[nH]c1=O)CC1CCCO1 (configuration not stated) | 20.4% (inactive)
CC(=O)OC(C)C[N+](C)(C)C (configuration not stated) | 15.8% (inactive)
COc1ccc2c(c1)c(=Cc1ccc(N(C)C)cc1)c1cc(-c3ccccc3)[n+](C)n12 | 71.7% (active)
Cc1ccc(N2C(=O)C3C4C=CC(CC4)C3C2=O)cc1Cl (configuration not stated) | 6.68% (inactive)
NC(=O)N1CCCC1C(=O)Nc1ccc(Cl)c(Cl)c1 (configuration not stated) | 1.62% (inactive)
CCN1/C(=C\c2ccc3ccccc3[n+]2CC)Sc2cc(C)ccc21 | 90% (active)

Compound | inhibition
COc1ccc(C(=O)Nc2ccnn2C2CCN(Cc3ccncc3)CC2)cc1 | -4.23% (inactive)
Cc1ccc(S(=O)(=O)c2cc3c(=O)n4cccc(C)c4nc3n(CCc3ccccc3)c2=N)cc1C | 1.35% (inactive)
CC(=NCc1ccco1)c1c(C(F)(F)F)[nH]n(-c2nc3ccccc3s2)c1=O | -17.2% (inactive)
CCCOc1ccc(Cn2c(O)cc(=O)[nH]c2=O)cc1 | 9.29% (inactive)
COc1cccc(/C=N/NC(=O)CNC(=O)c2ccc(S(=O)(=O)N3CCOCC3)cc2)c1OC | 3.3% (inactive)
CCOc1ccc(-n2c(O)c(/C=N/c3ccnn3Cc3ccncc3)c3ccccc3c2=O)cc1 | 62.7% (active)
Cc1ccc(COc2ccc(C(=O)NN)cc2)cc1 | -19.9% (inactive)
C=CCO/N=C/C1=C(O)C(C(=O)OC)C(C)(C)CC1=O (configuration not stated) | -5.83% (inactive)
CCOc1cccc(/C=N/N2C(=O)CSC2=S)c1O | -1.42% (inactive)
CC(=O)Nc1ccc(Nc2c3ccccc3nc3ccccc23)cc1 | 75% (active)
C[C@H](CO)N1C[C@H](C)[C@@H](CN(C)Cc2ccc(-c3ccccc3)cc2)Oc2ccc(NC(=O)Cn3cnnn3)cc2C1=O | -7.22% (inactive)
CCOC(=O)[C@H]1[C@H]2COc3ccc(Cl)cc3[C@@H]2N2C(=O)c3cc(C)ccc3NC(=O)[C@@]12C | 1.26% (inactive)
N#C/C=C/N1CCN(Cc2ccc3c(c2)OCO3)CC1 | 1.76% (inactive)
Clc1cc(-c2ccc(/C=N/n3cnnc3)o2)ccc1Br | 3.67% (inactive)
N=c1c2c3c(sc2nc2n1CCCCC2)CCCC3 | -5.48% (inactive)
COc1ccc2nc(SCC(=O)Nc3c(C)cc(C)cc3C)[nH]c2c1 | 82.7% (active)
Cc1ccc(-c2cn3cc(C)ccc3n2)cc1 | 63.8% (active)
CCN(CC)S(=O)(=O)c1ccc(N(C)Cc2cccc(OC)c2OC)nc1 | 1.8% (inactive)
COc1ccc(C(=O)Nc2cccc(/C=C(/CCC(=O)O)c3nc4ccccc4s3)c2)cc1 | -20.1% (inactive)
Cc1ccccc1CS(=O)(=O)CC1(O)CCN(C(=O)c2cccc(C(F)(F)F)c2)CC1 | 0.32% (inactive)
O=C1CSC(=O)N1CCOCCN1C(=O)CSC1=O | -19.6% (inactive)
N#Cc1ccc(C(=O)Nc2nc(-c3cccs3)c(C(=O)C(F)(F)F)s2)cc1 | 62.5% (active)
CN1C(=O)CC(c2ccccc2)C1=O (configuration not stated) | 1.09% (inactive)
